# Screens as filed in PubChem BioAssay.
# Mtb MenB inh: M. tuberculosis MenB inhibitors, primary screen, biochemical, absorbance; actives 0.43% (n = 100,000); MenB enzyme assay, absorbance read-out; inhibition, % (concentration not given with the values); 1,4-dihydroxy-2-naphthoyl-CoA synthase (Mycobacterium tuberculosis (strain ATCC 25618 / …; in the data active means inhibition above about 21%, passing the limit was not always enough
# Mtb MbtI inh: MbtI salicylate synthase inhibitors, primary screen, biochemical, fluorescence intensity | purified MbtI enzyme, fluorescence intensity read-out | inhibition, % (concentration not given with the values) | actives 0.89% (n = 100,000) | AID 493033, 2011; in the data active means inhibition mostly above about 56%, no sharp cut-off; inactive means mostly below about 77%
# Polio RdRp inh: poliovirus RdRp elongation inhibitors, primary screen, biochemical, fluorescence polarization, total intensity; Genome polyprotein (Poliovirus type 1 (strain Mahoney)), P03300; poliovirus polymerase elongation; hits give low values; % elongation, % (compound at 16.7 µg/mL); actives 0.66% (n = 150,000); in the data active means % elongation below about 90%
# Target sequence (P03300 1749-2209 limits assumed): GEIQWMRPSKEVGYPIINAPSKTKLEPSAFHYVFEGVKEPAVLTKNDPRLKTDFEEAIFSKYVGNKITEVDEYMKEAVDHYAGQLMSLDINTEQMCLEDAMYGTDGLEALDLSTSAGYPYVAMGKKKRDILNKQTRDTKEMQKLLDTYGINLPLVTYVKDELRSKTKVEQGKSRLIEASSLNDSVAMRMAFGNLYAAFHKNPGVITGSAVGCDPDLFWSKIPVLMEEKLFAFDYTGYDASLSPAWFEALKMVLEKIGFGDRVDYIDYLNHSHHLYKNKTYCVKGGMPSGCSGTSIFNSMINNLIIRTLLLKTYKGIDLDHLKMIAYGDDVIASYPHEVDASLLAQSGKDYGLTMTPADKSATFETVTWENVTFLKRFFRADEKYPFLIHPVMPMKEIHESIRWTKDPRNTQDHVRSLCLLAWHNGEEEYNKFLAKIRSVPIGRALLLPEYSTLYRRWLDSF
# A number is an active result; n = inactive; x = no result shown. An excerpt weighted towards active compounds, which were near 1.4% of everything screened.
SMILES,Mtb MenB inh,Mtb MbtI inh,Polio RdRp inh
COc1ccccc1/C=C(/C(=O)OCC(=O)Nc1oc(C)c2c(C)n[nH]c(=O)c12)c1ccccc1,n,n,n
CC(Cc1nnc(SCC(=O)c2ccc[nH]2)n1N)c1ccccc1 (stereo not given),n,n,x
C/C(=N\NC(=O)c1cc(Br)ccc1O)c1ccccn1,n,n,n
O=C(OCc1nc2ccccc2s1)c1ccc(F)cc1F,x,n,n
CC1CCc2nc(SC3CC(=O)C4OCC3O4)nc(C(F)(F)F)c2C1 (stereo not given),n,x,n
O=C1C=CC(=O)C(c2ccc(C(=O)O)cc2)=C1,n,91,n
Cn1c2c(c(=O)n(C)c1=O)C(Nc1nc3ccccc3s1)(C(F)(F)F)C(=O)N2 (stereo not given),n,n,n
O=C(NCCc1ccccc1)c1ccccn1,n,n,x
COc1cccc(-c2nn(-c3cc(C(F)(F)F)ccn3)c(=O)o2)c1,n,n,n
O=C1CS/C(=N/C(=O)NCC2CCCC(CNC(=O)/N=C3\NC(=O)CS3)C2)N1 (stereo not given),n,n,n
O=C(NCCC(c1ccccc1)c1ccccc1)C1=COCCO1,x,n,n
CC(OC(=O)c1ccc2ncsc2c1)C(=O)N1CCCCC1 (stereo not given),n,n,n
O=S(=O)(NNc1nccc(-c2cccnc2)n1)c1cccc(C(F)(F)F)c1,n,55,n
N#Cc1c(N2CCCC(O)C2)nc(N)c2c(N)nc3c(c12)CC(=O)N3C12CC3CC(CC(C3)C1)C2 (stereo not given),n,n,39.0
CCCn1c(NC(=O)CCNC(C)=O)nc2ccccc21,n,n,n
Cc1cc(C)nc(NNC(=S)NCc2ccc3c(c2)OCO3)n1,n,75,n
O=C(CN1C(=O)CSC1=O)Nc1nccs1,n,n,n
O=C1c2ccccc2C(=O)N1c1ccccc1,n,n,n
CCOc1ccc(NC(=O)CCS(=O)(=O)c2cc3c(cc2C)NC(=O)CO3)cc1,n,n,n
CC(/C=N/NC(=O)c1ccco1)=C\c1ccco1,n,n,n
COc1ccc(CCC(=O)CCc2ccc(OC)cc2)cc1,n,n,n
S=c1[nH]nc(COc2ccccc2Cl)n1C1CC1,n,84,x
CCOc1ccc(CCNC(=O)c2cnc3sc(N4CCCCCC4)nn3c2=O)cc1,x,x,n
S=c1oc2ccccc2n1CNc1ccccn1,n,n,n
O=C1C=CC(=O)N1c1ccccc1,n,99.0,n
SMILES,Mtb MenB inh,Mtb MbtI inh,Polio RdRp inh
CC(C)NC(=O)CC1Oc2ccc(Cl)cc2NC1=O (stereo not given),n,n,n
Nc1cc(N)c2cc(-c3ccccc3)oc2c1,n,n,87
Cc1c(C(=O)O)sc2nc[nH]c(=O)c12,n,x,n
O=C(Nc1ccc(C(=O)N2CCCCC2)cc1)c1ccc(=O)[nH]c1,n,n,n
O=C(c1ccc(CSc2ncn[nH]2)cc1)N1CCc2ccccc21,n,n,n
O=S1(=O)CCC(N/N=C/c2ccccc2O)C1 (stereo not given),n,n,20
CCN(CC)CCOC(=O)c1ccc(NC(=O)c2cc3cc(OC)ccc3oc2=O)cc1,x,x,n
Cc1cccc(NC(=O)CSc2nncc(=O)[nH]2)c1,n,58,n
Fc1ccccc1OCCBr,x,n,n
Cc1ccccc1Nc1n[nH]c(=S)s1,n,n,n
Cc1cc(C(=O)NN2C3CSC2CS3)no1,75.4,n,n
Cc1csc(SC(C)C(=O)N2CCCc3ccccc32)n1 (stereo not given),n,n,n
CN(C)c1ccc(C2=CC=CC(=C3C=CC(=[N+](C)C)C=C3)O2)cc1,n,84,n
Cc1ccc(C(c2c(O)[nH]c(=S)[nH]c2=O)N2CCC(C)CC2)cc1 (stereo not given),n,66,n
CN(C)c1ccc(C(=C2C=CC(=[N+](C)C)C=C2)c2ccc(N(C)C)cc2)cc1,n,n,n
Cn1c(SCC(=O)NC(=O)Nc2ccccc2F)nc2cc(S(N)(=O)=O)ccc21,n,96,85
c1ccc(N2CCN(Cc3nnnn3Cc3ccc4c(c3)OCO4)CC2)cc1,n,n,n
C/C(=N\NC(=O)c1ccn[nH]1)c1cc(O)ccc1O,n,71,n
COc1ccc(C=C2C(=O)NC(=O)NC2=O)cc1,n,n,n
COc1ccccc1NC(=O)CSCC(N)=O,n,95,n
O=C(c1ccccc1O)N1CCOCC1,n,x,n
O=C(NCCN1CCCCCC1)c1cnn(-c2ccccc2)c1-n1cccc1,n,n,n
CCC(Cc1ccccc1)NC(=O)C1CCCN(c2nnc(-n3cccc3)s2)C1 (stereo not given),n,n,n
Cc1cc(/C=N/N2CCOCC2)c(C)n1-c1cccc2ccccc12,n,n,n
CN(C)C1(CNCc2cnn(-c3ccccc3)n2)CCCCC1,n,n,88
SMILES,Mtb MenB inh,Mtb MbtI inh,Polio RdRp inh
COC(CNC(=O)c1c[nH]c2ccc(S(=O)(=O)N(C)c3ccccc3C)cc2c1=O)OC,n,n,n
CCn1c(SCc2cccc3ccccc23)nnc1-c1ccco1,n,n,n
Cc1cc(C)c(C#N)c(SCC(=O)N(c2ccccc2)C2CCS(=O)(=O)C2)n1 (stereo not given),n,n,n
O=C(NC1(O)C(=O)c2ccccc2C1=O)c1cnn(-c2ccccc2)c1C(F)(F)F,n,n,48
CC1CN(Cn2nc(C(=O)O)c3ccccc32)CC(C)O1 (stereo not given),n,n,n
Ic1ccc(Nc2nc3nonc3nc2N/N=C\c2ccco2)cc1,29,n,n
CCN(CC)C(=O)Cn1cc(SCC(=O)Nc2ccccc2)c2ccccc21,n,n,n
Cc1ccc(N2C(=O)C=CC2=O)cc1,n,99.8,n
Cc1ccc(NC(=S)C(C#N)C(N)=O)cc1Cl (stereo not given),n,74,n
CNC(=O)CCc1nc(-c2ccc(OC)cc2)no1,n,n,n
NC(=S)NNc1ccc(F)cc1,n,n,n
COc1ccccc1/C=C1/SC(=S)NC1=O,x,n,n
CCOc1ccccc1NC(=O)C1CCCN(S(=O)(=O)c2c(C)[nH]c(=O)[nH]c2=O)C1 (stereo not given),x,x,n
O=C(Nc1ccccn1)c1ccc(Br)o1,n,x,n
CC(C)N(C(=O)NC(=O)Nc1ccc(C=C(C#N)C#N)cc1)S(C)(=O)=O,n,n,88
CC(Oc1ccccc1)C(=O)Nc1ccc(-c2nnc(-c3ccccc3)o2)cc1 (stereo not given),n,n,n
COc1ccc(OC)c(C(=O)CSC#N)c1,n,n,n
N#Cc1nc2[nH]c(-c3ccccc3)cc(=O)n2c1C#N,n,n,90
CCOC(=O)C1=CN(C(C)C)C=C(C(=O)OCC)C1c1ccccc1Br,n,n,n
CC(C)(C)C(=O)NC1CCN(S(=O)(=O)c2ccccc2C(=O)O)CC1,n,n,n
CCCCNS(=O)(=O)c1ccc(Cl)cc1,n,n,n
O=C(NC1C2CC3CC(C2)CC1C3)c1cc(F)c(F)cc1Cl (stereo not given),n,x,n
Cc1ccc(-n2c(C)cc(=O)cc2C)cc1,n,n,x
OCCn1nc2c3ccccc3nc-2n(-c2ccccc2)c1=S,n,n,85
O=C(Cc1nc2ccccc2[nH]1)Oc1ccccc1,n,x,75
O=c1[nH]c(CSc2ccccn2)nc2ccsc12,n,96,n
COc1ccc(/C=C2/C(=O)N(C)c3ccccc32)cc1,n,n,n
